# Results with a measured potency or affinity are listed apart. Calls of active or inactive are those of the source.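 Rule for the calls: active = cell killing, meaning signal decrease, with fitted half-maximal dose at or below ten times the top valid tested dose; inconclusive = poor fit, or flat curve with 30 to 70% signal loss; inactive = the rest.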
# Test: HeLa cell cytotoxicity, dose response, cytotoxicity control for MITF activator project, CellTiter-Glo luminescence, cherry-pick samples (AID 540259)
row,Structure (SMILES),outcome
1,Cc1cnc(NC(=O)Nc2ccc(Cl)cc2)s1,inactive
2,c1csc(-c2nc(N3CCCCC3)no2)c1,inactive
3,COc1ccccc1C(=O)NCCC(=O)NC1CCC(C)CC1 (centres undefined),inactive
4,ClCCn1cnc2c(SCc3ccccc3)ncnc21,inactive
5,Cc1ccc(CNc2nc(C)cs2)cc1,inactive
6,O=C(c1noc2c1CCCC2)N1CCc2ccccc2C1,inactive
7,CC(C)(C)c1ccc(C(=O)NCc2ccccc2)cc1,inactive
8,O=C(NCc1ccc2c(c1)OCO2)Nc1cccc(Cl)c1,inactive
9,CSCC[C@H](NC(=O)[C@@H]1Cc2ccccc2CN1)C(=O)NC[C@H]1CC[C@H](C(=O)O)CC1,inactive
10,Cc1ccc(Nc2nnc(-c3ccccc3N)o2)cc1C,inactive
11,Cc1ccccc1-c1nc2cc(Cl)ccc2o1,inactive
12,Cc1cc(C(=O)Cn2nc(C(=O)O)c3ccccc3c2=O)c(C)n1CC(F)(F)F,inactive
13,Cc1nn(-c2ccc(N3CCCCC3)nn2)c(C)c1CCC(=O)Nc1cccc(F)c1,inactive
14,C/C(=C\c1ccc(N)cc1)c1nc2ccccc2[nH]1,inactive
